Results on 29 sequences are retold here after PMC11006913.

What all share (assay): PBM; 200 nM protein, PBS
Holding throughout (conditions): dsDNA, one strand shown

The target in assay [1] is ALX1 (Homo sapiens, UniProt Q15699 118-204, L144V).
For assay [2], the target named is ALX1 (Homo sapiens, UniProt Q15699 118-204, L144R).
The target in assay [3] is ALX1 (Homo sapiens, UniProt Q15699 118-204).
The target in assay [4] is VAX1 (Homo sapiens, UniProt Q5SQQ9 86-172).
Assay [5] deals with VAX1 (Homo sapiens, UniProt Q5SQQ9 86-172, T142I).
The target of assay [6] is VAX1 (Homo sapiens, UniProt Q5SQQ9 86-172, K157R).
Assay [7] deals with MSX2 (Homo sapiens, UniProt P35548 130-214, R199I).
Assay [8] concerns the target MSX2 (Homo sapiens, UniProt P35548 130-214).
Assay [9] has as its target MSX2 (Homo sapiens, UniProt P35548 130-214, F161Y).

MSX2 (Homo sapiens, UniProt P35548 130-214), sequence (P35548 130-214): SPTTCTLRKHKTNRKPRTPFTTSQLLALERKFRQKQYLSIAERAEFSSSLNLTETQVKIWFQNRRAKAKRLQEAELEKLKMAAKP
MSX2 (Homo sapiens, UniProt P35548 130-214, R199I), sequence (P35548 130-214 R199I): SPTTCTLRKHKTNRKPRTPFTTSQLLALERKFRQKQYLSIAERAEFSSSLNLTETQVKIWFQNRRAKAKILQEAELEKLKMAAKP
ALX1 (Homo sapiens, UniProt Q15699 118-204, L144V), sequence (Q15699 118-204 L144V): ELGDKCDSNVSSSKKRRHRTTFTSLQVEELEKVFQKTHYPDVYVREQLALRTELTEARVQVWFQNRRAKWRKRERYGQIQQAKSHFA
ALX1 (Homo sapiens, UniProt Q15699 118-204), sequence (Q15699 118-204): as the sequence (Q15699 118-204 L144V) above, with V27L counted along it
MSX2 (Homo sapiens, UniProt P35548 130-214, F161Y), sequence (P35548 130-214 F161Y): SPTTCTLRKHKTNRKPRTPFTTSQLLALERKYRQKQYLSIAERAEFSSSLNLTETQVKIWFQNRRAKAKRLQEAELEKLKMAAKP
ALX1 (Homo sapiens, UniProt Q15699 118-204, L144R), sequence (Q15699 118-204 L144R): as the sequence (Q15699 118-204 L144V) above, with V27R counted along it
VAX1 (Homo sapiens, UniProt Q5SQQ9 86-172), sequence (Q5SQQ9 86-172): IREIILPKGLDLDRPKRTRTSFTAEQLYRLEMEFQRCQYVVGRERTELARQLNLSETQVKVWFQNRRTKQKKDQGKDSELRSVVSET
VAX1 (Homo sapiens, UniProt Q5SQQ9 86-172, T142I), sequence (Q5SQQ9 86-172 T142I): as the sequence (Q5SQQ9 86-172) above, with T57I counted along it
VAX1 (Homo sapiens, UniProt Q5SQQ9 86-172, K157R), sequence (Q5SQQ9 86-172 K157R): as the sequence (Q5SQQ9 86-172) above, with K72R counted along it

On to CTGAATTC, for which the binding signal in assay [1] was 7.73 upbm affinity estimate (log intensity, higher = more binding, comparable within an allelic series); in assay [2], 7.6 upbm affinity estimate (log intensity, higher = more binding, comparable within an allelic series); in [3] it was 7.82 upbm affinity estimate (log intensity, higher = more binding, comparable within an allelic series).
In the case of GCGGAGCC, the binding signal in [1] is 6.64 upbm affinity estimate (log intensity, higher = more binding, comparable within an allelic series); in assay [2] it was 6.35 upbm affinity estimate (log intensity, higher = more binding, comparable within an allelic series); in [4], 7.22 upbm affinity estimate (log intensity, higher = more binding, comparable within an allelic series); in assay [5], 7.36 upbm affinity estimate (log intensity, higher = more binding, comparable within an allelic series); in assay [3] it was 6.57 upbm affinity estimate (log intensity, higher = more binding, comparable within an allelic series); in assay [6] it was 7.24 upbm affinity estimate (log intensity, higher = more binding, comparable within an allelic series).
In the case of ATACATAA, the binding signal in assay [7] was 11 upbm affinity estimate (log intensity, higher = more binding, comparable within an allelic series); in assay [8], 11.6 upbm affinity estimate (log intensity, higher = more binding, comparable within an allelic series); in assay [9], 11.4 upbm affinity estimate (log intensity, higher = more binding, comparable within an allelic series).
On to CGACTGCC, for which the binding signal was 6.48 upbm affinity estimate (log intensity, higher = more binding, comparable within an allelic series) in [1]; 6.43 upbm affinity estimate (log intensity, higher = more binding, comparable within an allelic series) in [2]; 6.37 upbm affinity estimate (log intensity, higher = more binding, comparable within an allelic series) in assay [3].
Regarding CCTGAGCC, the binding signal is 9.54 upbm affinity estimate (log intensity, higher = more binding, comparable within an allelic series) in assay [7]; 9.53 upbm affinity estimate (log intensity, higher = more binding, comparable within an allelic series) in [8]; 9.53 upbm affinity estimate (log intensity, higher = more binding, comparable within an allelic series) in assay [9].
On to GGACGGGA, for which the binding signal is 9.67 upbm affinity estimate (log intensity, higher = more binding, comparable within an allelic series) in [7]; 9.5 upbm affinity estimate (log intensity, higher = more binding, comparable within an allelic series) in [8]; 9.6 upbm affinity estimate (log intensity, higher = more binding, comparable within an allelic series) in assay [9].
AAACAATA: the binding signal is 8.22 upbm affinity estimate (log intensity, higher = more binding, comparable within an allelic series) in assay [1]; 8.34 upbm affinity estimate (log intensity, higher = more binding, comparable within an allelic series) in assay [2]; 9.16 upbm affinity estimate (log intensity, higher = more binding, comparable within an allelic series) in assay [4]; 8.8 upbm affinity estimate (log intensity, higher = more binding, comparable within an allelic series) in [5]; 8.26 upbm affinity estimate (log intensity, higher = more binding, comparable within an allelic series) in assay [3]; 8.82 upbm affinity estimate (log intensity, higher = more binding, comparable within an allelic series) in [6].
For the sequence CCTGACTC, the binding signal is 9.6 upbm affinity estimate (log intensity, higher = more binding, comparable within an allelic series) in assay [7]; 9.49 upbm affinity estimate (log intensity, higher = more binding, comparable within an allelic series) in assay [8]; 9.54 upbm affinity estimate (log intensity, higher = more binding, comparable within an allelic series) in [9].
Consider CGGGTTCC, for which the binding signal in assay [1] was 6.36 upbm affinity estimate (log intensity, higher = more binding, comparable within an allelic series); in [2] it was 6.23 upbm affinity estimate (log intensity, higher = more binding, comparable within an allelic series); in assay [3], 6.28 upbm affinity estimate (log intensity, higher = more binding, comparable within an allelic series).
On to CAGACTGG, for which the binding signal in [1] was 6.33 upbm affinity estimate (log intensity, higher = more binding, comparable within an allelic series); in assay [2], 6.4 upbm affinity estimate (log intensity, higher = more binding, comparable within an allelic series); in assay [3], 6.39 upbm affinity estimate (log intensity, higher = more binding, comparable within an allelic series).
Consider CGTATAAG, for which the binding signal in [1] is 8.14 upbm affinity estimate (log intensity, higher = more binding, comparable within an allelic series); in assay [2], 8.05 upbm affinity estimate (log intensity, higher = more binding, comparable within an allelic series); in [3], 8.12 upbm affinity estimate (log intensity, higher = more binding, comparable within an allelic series).
CCAGACTC: the binding signal in assay [1] was 6.24 upbm affinity estimate (log intensity, higher = more binding, comparable within an allelic series); in [2] it was 6.47 upbm affinity estimate (log intensity, higher = more binding, comparable within an allelic series); in assay [3] it was 6.13 upbm affinity estimate (log intensity, higher = more binding, comparable within an allelic series).
For GCACCAGC, the binding signal in [1] was 6.41 upbm affinity estimate (log intensity, higher = more binding, comparable within an allelic series); in [2], 6.46 upbm affinity estimate (log intensity, higher = more binding, comparable within an allelic series); in assay [3], 6.19 upbm affinity estimate (log intensity, higher = more binding, comparable within an allelic series).
In the case of CATTAAAG, the binding signal in [1] is 9.86 upbm affinity estimate (log intensity, higher = more binding, comparable within an allelic series); in assay [2] it was 9.67 upbm affinity estimate (log intensity, higher = more binding, comparable within an allelic series); in assay [3], 10.1 upbm affinity estimate (log intensity, higher = more binding, comparable within an allelic series).
ACGATTAC: the binding signal in [1] was 8.4 upbm affinity estimate (log intensity, higher = more binding, comparable within an allelic series); in assay [2] it was 8.26 upbm affinity estimate (log intensity, higher = more binding, comparable within an allelic series); in assay [3], 8.62 upbm affinity estimate (log intensity, higher = more binding, comparable within an allelic series).
With ACCCGCGT, the binding signal in [1] is 6.47 upbm affinity estimate (log intensity, higher = more binding, comparable within an allelic series); in [2] it was 6.51 upbm affinity estimate (log intensity, higher = more binding, comparable within an allelic series); in assay [3], 6.45 upbm affinity estimate (log intensity, higher = more binding, comparable within an allelic series).
With AATATTTA, the binding signal in assay [1] was 9.37 upbm affinity estimate (log intensity, higher = more binding, comparable within an allelic series); in [2], 9.47 upbm affinity estimate (log intensity, higher = more binding, comparable within an allelic series); in assay [3] it was 9.54 upbm affinity estimate (log intensity, higher = more binding, comparable within an allelic series).
Consider GACTCGAC, for which the binding signal is 6.55 upbm affinity estimate (log intensity, higher = more binding, comparable within an allelic series) in assay [1]; 6.63 upbm affinity estimate (log intensity, higher = more binding, comparable within an allelic series) in [2]; 6.64 upbm affinity estimate (log intensity, higher = more binding, comparable within an allelic series) in assay [3].
Take AGTTACTG: the binding signal in [1] was 8.01 upbm affinity estimate (log intensity, higher = more binding, comparable within an allelic series); in [2], 7.88 upbm affinity estimate (log intensity, higher = more binding, comparable within an allelic series); in assay [3], 8.32 upbm affinity estimate (log intensity, higher = more binding, comparable within an allelic series).
As for GGACCCAC, the binding signal in assay [1] was 6.45 upbm affinity estimate (log intensity, higher = more binding, comparable within an allelic series); in assay [2], 6.3 upbm affinity estimate (log intensity, higher = more binding, comparable within an allelic series); in [3] it was 6.26 upbm affinity estimate (log intensity, higher = more binding, comparable within an allelic series).
On to GAGGAGCC, for which the binding signal in assay [1] was 6.5 upbm affinity estimate (log intensity, higher = more binding, comparable within an allelic series); in assay [2] it was 6.54 upbm affinity estimate (log intensity, higher = more binding, comparable within an allelic series); in assay [3], 6.27 upbm affinity estimate (log intensity, higher = more binding, comparable within an allelic series).
On to AAGACAAT, for which the binding signal in [1] was 8.75 upbm affinity estimate (log intensity, higher = more binding, comparable within an allelic series); in assay [2], 8.63 upbm affinity estimate (log intensity, higher = more binding, comparable within an allelic series); in [3] it was 8.96 upbm affinity estimate (log intensity, higher = more binding, comparable within an allelic series).
GGCTAGGA: the binding signal in [1] was 6.64 upbm affinity estimate (log intensity, higher = more binding, comparable within an allelic series); in [2] it was 6.63 upbm affinity estimate (log intensity, higher = more binding, comparable within an allelic series); in assay [3] it was 6.34 upbm affinity estimate (log intensity, higher = more binding, comparable within an allelic series).
Turning to CAACGGAG, the binding signal is 6.43 upbm affinity estimate (log intensity, higher = more binding, comparable within an allelic series) in [1]; 6.49 upbm affinity estimate (log intensity, higher = more binding, comparable within an allelic series) in [2]; 6.47 upbm affinity estimate (log intensity, higher = more binding, comparable within an allelic series) in assay [3].
With CCGACTGC, the binding signal in assay [1] is 6.5 upbm affinity estimate (log intensity, higher = more binding, comparable within an allelic series); in assay [2], 6.49 upbm affinity estimate (log intensity, higher = more binding, comparable within an allelic series); in assay [3], 6.52 upbm affinity estimate (log intensity, higher = more binding, comparable within an allelic series).
As for AAATGGGA, the binding signal in assay [1] was 8.33 upbm affinity estimate (log intensity, higher = more binding, comparable within an allelic series); in assay [2] it was 8.01 upbm affinity estimate (log intensity, higher = more binding, comparable within an allelic series); in assay [3], 8.46 upbm affinity estimate (log intensity, higher = more binding, comparable within an allelic series).
Consider CCCCCCCC, for which the binding signal in assay [1] is 6.17 upbm affinity estimate (log intensity, higher = more binding, comparable within an allelic series); in assay [2], 6 upbm affinity estimate (log intensity, higher = more binding, comparable within an allelic series); in assay [3], 6.16 upbm affinity estimate (log intensity, higher = more binding, comparable within an allelic series).
As to AAATGATG, the binding signal in assay [1] is 8.1 upbm affinity estimate (log intensity, higher = more binding, comparable within an allelic series); in [2], 8.04 upbm affinity estimate (log intensity, higher = more binding, comparable within an allelic series); in assay [3], 8.35 upbm affinity estimate (log intensity, higher = more binding, comparable within an allelic series).
On to ACCCGCTC, for which the binding signal in [1] was 6.49 upbm affinity estimate (log intensity, higher = more binding, comparable within an allelic series); in assay [2] it was 6.49 upbm affinity estimate (log intensity, higher = more binding, comparable within an allelic series); in assay [3], 6.43 upbm affinity estimate (log intensity, higher = more binding, comparable within an allelic series).
